Tests used:
Type in all cases: functional
[1] = molecular target: Solute carrier family 2, facilitated glucose transporter member 1 (Homo sapiens) (UniProt P11166); assay: ST_JUDE_LEISH: Cytotoxicity at 2uM final concentration against transgenic Leishmania Mexicana promastigotes LmGLUT1 that are glucose transport deficient and complemented with the human glucose transporter GLUT1. Activity is measured by DNA content using SYBR green in vitro
[2] = molecular target: Hexose transporter 1 (Plasmodium falciparum) (UniProt O97467); assay: ST_JUDE_LEISH: Cytotoxicity at 2uM final concentration against transgenic Leishmania Mexicana promastigotes LmPfHT that are glucose transport deficient and complemented with the Plasmodium falciparum hexose transporter. Activity is measured by DNA content using SYBR green in vitro
[3] = molecular target: Glucose transporter (Leishmania mexicana) (UniProt O61059); assay: ST_JUDE_LEISH: Cytotoxicity at 2uM final concentration against transgenic Leishmania Mexicana promastigotes LmGT2 that are glucose transport deficient and complemented with the L. Mexicana glucose transporter 2. Activity is measured by DNA content using SYBR green in vitro

Chain of Solute carrier family 2, facilitated glucose transporter member 1 (Homo sapiens) (P11166 whole entry): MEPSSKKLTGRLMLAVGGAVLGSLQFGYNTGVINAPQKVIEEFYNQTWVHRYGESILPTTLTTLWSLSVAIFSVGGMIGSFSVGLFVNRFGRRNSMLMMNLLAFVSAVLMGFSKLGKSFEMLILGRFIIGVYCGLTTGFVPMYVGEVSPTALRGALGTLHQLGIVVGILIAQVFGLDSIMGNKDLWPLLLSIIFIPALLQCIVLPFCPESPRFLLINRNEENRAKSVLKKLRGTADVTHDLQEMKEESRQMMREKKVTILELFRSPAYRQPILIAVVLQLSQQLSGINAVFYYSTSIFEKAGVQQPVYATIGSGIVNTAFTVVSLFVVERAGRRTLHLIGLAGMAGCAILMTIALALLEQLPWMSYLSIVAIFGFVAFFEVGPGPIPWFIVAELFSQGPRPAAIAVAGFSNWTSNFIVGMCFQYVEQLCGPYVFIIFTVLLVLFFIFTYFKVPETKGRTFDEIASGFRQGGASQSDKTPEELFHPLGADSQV

| SMILES | inhibition [1] [%] | inhibition [2] [%] | inhibition [3] [%] |
| --- | --- | --- | --- |
| COc1ccc2nc(C)cc(Nc3ccc(Cl)c(Cl)c3)c2c1 | 7.6 | 14.2 | 17.3 |
| O=C(Nc1ccc(-c2cccc(-c3nc4cc(F)ccc4[nH]3)c2)cc1)Nc1ccc(Cl)c(Cl)c1 | 3.29 | 1.92 | 3.36 |
| O=S(=O)(Nc1cccc(CCN2CCC(N3CCCCC3)CC2)c1)c1cccc(C(F)(F)F)c1 | 0.17 | 3.24 | 0.82 |
| CC(C)c1ccc(CN2CCC(NC(=O)c3ccc(-c4cccc(F)c4)s3)CC2)cc1 | 1.18 | -0.01 | -0.6 |
| CN1CCC(NCc2ccc(-c3ccc(Cl)cc3)cc2)CC1 | 5.65 | 8.78 | 4.44 |
| C[C@H](NC(=O)c1c(CN2CCC(N3CCCCC3)CC2)c(-c2ccccc2)nc2cc(O)ccc12)C1CCCCC1 | 4.25 | 4.06 | 3.03 |
